Reference: PMC13494018
Unmarked numbers belong to inactive results. No rule for the calls is given here.

B1: design_597_f3dcd2b3-c7aa-4b15-88bc-bbb8d01a18cd_1586_dldesign_0_cycle1_af2pred (protein)
chain: AAAIEKAKAAVEELLKAAEEALKLAEKDPSYAKYAEEVKKKINKVAKELKEALLADPSVANKLQEARQIATEAEATAKIKK
B2: design_597_f3dcd2b3-c7aa-4b15-88bc-bbb8d01a18cd_1719_dldesign_0_cycle1_af2pred (protein)
chain: LEKNVKKAIEAAKKAIEAGKKAKEAGLEELAKEAIEKAKKAIEAAAKDKASGGETAKETANAAQEARQAKSEAESAIKKK
B3: design_597_f3dcd2b3-c7aa-4b15-88bc-bbb8d01a18cd_1026_dldesign_0_cycle1_af2pred (protein)
chain: MEVVEKMAEEIAKAAEEAGDKVTAALARAVAARAKKEKEISPEEAVKRLGEDAKFMAEDNGNEELAKKIKEIAEKALKEV
B4: design_597_f3dcd2b3-c7aa-4b15-88bc-bbb8d01a18cd_1746_dldesign_0_cycle1_af2pred (protein)
chain: SLKTKALAEAGRAIALSDSVISALPDSELAKKAKEIKKKAEEAMEKAEKGEKLEEALKEAKKLKEEAKKLRKEAEKEKKA
B5: design_597_f3dcd2b3-c7aa-4b15-88bc-bbb8d01a18cd_1765_dldesign_0_cycle1_af2pred (protein)
chain: SMEEEKKKKEAEKARKEAEKAIEEIKKNPENKELQTEALAKAYEAKAIDKEVGKEAIKKVREAIKEARKKL
B6: design_597_f3dcd2b3-c7aa-4b15-88bc-bbb8d01a18cd_1341_dldesign_0_cycle1_af2pred (protein)
chain: AAAVEAAKAEITKLAAELSAKAFEAKAAASVFPEYKPVYELYKEAAEKAKEGLVLLKALGEKALEEAKKLAEEAKKLAKEGDELEKKL
B7: design_597_f3dcd2b3-c7aa-4b15-88bc-bbb8d01a18cd_1339_dldesign_0_cycle1_af2pred (protein)
chain: AEAEKYKKEAEKALKELEEIAKKYPSSTKIQANYESAKEYFEHNEQAAKLNPEKAAEAYKKAYEYAKRKLEEAKKIAEELEKKE
B8: design_597_f3dcd2b3-c7aa-4b15-88bc-bbb8d01a18cd_1493_dldesign_0_cycle1_af2pred (protein)
chain: AEAERARREAALAEAERRAAELIFAAVDEGTKVSNEEAAKVMEETRARIEALMDETGAAYDPERAAEIRDRATATMTRLAESYK
B9: design_597_f3dcd2b3-c7aa-4b15-88bc-bbb8d01a18cd_601_dldesign_0_cycle1_af2pred (protein)
chain: SKAEEKAKELEEKLKKAEELAKKDPKKGAKYAKEIAKEARKAGKETGETEKFAKIADKAYQIAAEAEFKAK
B10: design_597_f3dcd2b3-c7aa-4b15-88bc-bbb8d01a18cd_1306_dldesign_0_cycle1_af2pred (protein)
chain: GKMKEDEEKLKEIEKEAKKAIEEAKKLAKEDPKKGAEYAKKASKEITERGTELGKTMSPEVRKKLAEVVQKAREELTEIAFKAR
B11: design_597_f3dcd2b3-c7aa-4b15-88bc-bbb8d01a18cd_1782_dldesign_0_cycle1_af2pred (protein)
chain: MEEVKKKVAEAVQAGYRAAATLSKEEGKKLREETKELAKKLTELVKKSEELAGDPEKAKALADEATKIAEKAKEEYEKIDKA
B12: design_597_f3dcd2b3-c7aa-4b15-88bc-bbb8d01a18cd_1120_dldesign_0_cycle1_af2pred (protein)
chain: MLAKIARIIADITTATAKLLRKTGPKFVKLTKVLAVLADIIGDLALKTGKEEDIKAGGYALAAAERARHAAEAAE
B13: design_597_f3dcd2b3-c7aa-4b15-88bc-bbb8d01a18cd_2012_dldesign_0_cycle1_af2pred (protein)
chain: AEAKKEAAKLSEEAAELAAEAWLKAKKAKPEEAEKYKKAAEYFKEAIKILQAGEDLEKAKALYEKGKALYEEA
B14: design_597_f3dcd2b3-c7aa-4b15-88bc-bbb8d01a18cd_1536_dldesign_0_cycle1_af2pred (protein)
chain: SGANAAQEARAEYTAAKQLAKINKKDKEKAAKLLEEAYKKVEELAKKADEEGKKIAEKYAKELKELAKKYLKE
B15: design_597_f3dcd2b3-c7aa-4b15-88bc-bbb8d01a18cd_627_dldesign_0_cycle1_af2pred (protein)
chain: MYKELAENYRKGVRALSRRYRLRAELDPAKAAEYGAEATRERDKLFNASPEEVKKAAEEWAKEEAAVAAEAAALAAAA
B16: design_597_f3dcd2b3-c7aa-4b15-88bc-bbb8d01a18cd_925_dldesign_0_cycle1_af2pred (protein)
chain: HKEENEAMKEILDEFNEAGRKMQEYVKAGKLEEAKKALEEEAKKMLEIGKKAGENALELAEELVEEARRNLEKAIEAAK
B17: design_597_f3dcd2b3-c7aa-4b15-88bc-bbb8d01a18cd_1020_dldesign_0_cycle1_af2pred (protein)
chain: GHSEEGKEISEKIREISRIAKEAGKEIKKYPGGEELMKELGETRDKAIDEAAEGGLEEAKKALEKVKKAAKELLKKAKA
B18: design_597_f3dcd2b3-c7aa-4b15-88bc-bbb8d01a18cd_1491_dldesign_0_cycle1_af2pred (protein)
chain: DEGEKLKKEFKEEIEEVAKEAKELVKEGVSPKVAARLVENTAEVLIKEAEKHKEGEEIKKAVKEEAEKKKEEILKL
B19: design_597_f3dcd2b3-c7aa-4b15-88bc-bbb8d01a18cd_570_dldesign_0_cycle1_af2pred (protein)
chain: NAIKKEVEEHLAKAEEYTAKAIETASDPEKFKEYFEKMREEFGKALKAAKADPELKKLAEDKLMEAQMKVTEAKGEAARKKNN

The binders below were run against VTCN1, Q7Z7D3.
Chain of VTCN1, Q7Z7D3 (Q7Z7D3 whole entry): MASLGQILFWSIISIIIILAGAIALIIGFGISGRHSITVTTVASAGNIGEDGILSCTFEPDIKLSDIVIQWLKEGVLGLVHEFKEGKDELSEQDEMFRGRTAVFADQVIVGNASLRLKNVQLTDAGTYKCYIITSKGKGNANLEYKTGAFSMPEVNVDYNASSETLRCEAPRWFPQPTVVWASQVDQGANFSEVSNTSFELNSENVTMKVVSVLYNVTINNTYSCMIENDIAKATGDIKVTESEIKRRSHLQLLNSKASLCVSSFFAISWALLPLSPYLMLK

**Q.** Which “binding in a display sort” value does the source give for B1 here?
**A.** Its value is “not found”.

**Q.** How did the “binding in a display sort” value turn out when B2 was run?
**A.** The value was “not found”.

**Q.** How did the “binding in a display sort” value turn out when B3 was run?
**A.** The value was “not found”.

**Q.** With B4 as the binder, how does the “binding in a display sort” value read?
**A.** Its value is “not found”.

**Q.** How did the “binding in a display sort” value turn out when B5 was run?
**A.** Its value is “not found”.

**Q.** B6 was tested. Which “binding in a display sort” value did it give?
**A.** Its value is “not found”.

**Q.** How did the “binding in a display sort” value turn out when B7 was run?
**A.** The value was “not found”.

**Q.** With B8 as the binder, how does the “binding in a display sort” value read?
**A.** The value was “not found”.

**Q.** B9 was tested. Which “binding in a display sort” value did it give?
**A.** The value was “not found”.

**Q.** B10 was tested. Which “binding in a display sort” value did it give?
**A.** Its value is “not found”.

**Q.** For B11, which “binding in a display sort” value is on record?
**A.** The value was “not found”.

**Q.** Which “binding in a display sort” value does the source give for B12 here?
**A.** Its value is “not found”.

**Q.** With B13 as the binder, how does the “binding in a display sort” value read?
**A.** Its value is “not found”.

**Q.** For B14, which “binding in a display sort” value is on record?
**A.** Its value is “not found”.

**Q.** With B15 as the binder, how does the “binding in a display sort” value read?
**A.** Its value is “not found”.

**Q.** For B16, which “binding in a display sort” value is on record?
**A.** Its value is “not found”.

**Q.** B17 was tested. Which “binding in a display sort” value did it give?
**A.** Its value is “not found”.

**Q.** With B18 as the binder, how does the “binding in a display sort” value read?
**A.** Its value is “not found”.

**Q.** How did the “binding in a display sort” value turn out when B19 was run?
**A.** The value was “not found”.
